{
  "source": "PubChem BioAssay (NCATS)",
  "note": "Results filed as inconclusive are left out. Activity calls are given as the source filed them. Calls come from the whole dose curve; as a rule, active = well fitted activation curve with a large enough effect; inconclusive = small, poorly fitted or top-dose-only effect; inactive = no such curve, though single readings can be large or run the other way. Peptide text beside a SMILES is read from it. Potency is the fitted concentration of half-maximal effect.",
  "data": [
    {"target": "Cellular tumor antigen p53 (Homo sapiens) (UniProt P04637)", "sequence (P04637 whole entry, looked up)": "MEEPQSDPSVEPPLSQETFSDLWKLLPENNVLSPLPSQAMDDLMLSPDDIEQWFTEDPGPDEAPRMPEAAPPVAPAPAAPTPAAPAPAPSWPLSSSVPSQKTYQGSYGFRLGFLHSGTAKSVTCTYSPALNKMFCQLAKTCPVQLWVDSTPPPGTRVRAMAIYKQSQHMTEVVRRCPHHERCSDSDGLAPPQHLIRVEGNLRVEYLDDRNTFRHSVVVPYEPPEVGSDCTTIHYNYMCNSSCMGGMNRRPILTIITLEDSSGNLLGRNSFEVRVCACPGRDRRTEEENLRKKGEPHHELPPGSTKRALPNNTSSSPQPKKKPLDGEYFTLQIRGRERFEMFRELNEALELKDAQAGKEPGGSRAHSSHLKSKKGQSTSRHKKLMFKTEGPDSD", "test": "Primary qHTS for small molecule compounds that upregulate eGFP-tagged delta133p53alpha (in N-terminal) cells. (AID 2060322); note: nearly all actives have a fitted effect of over 75% in size;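 for activation: cells pre-induced with doxycycline then dosed without doxycycline; series mostly up to about 56 µM; 0% = DMSO vehicle and 100% = reference activator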", "conditions": "NCI-H358 eGFP-delta133p53alpha fluorescence, 24 h; activation: hits give high values", "outline": "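NCI-H358 cells pre-induced 24 h with 10 ng/ml doxycycline for eGFP-delta133p53alpha, plated dox-free and exposed 24 h at 37C to titrated compounds. Fixed, Hoechst-stained; gated GFP peak intensity by laser scanning cytometry, normalized to DMSO (0%) and 57.5 uM 5-azacytidine (100%).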", "values": [
      {"smiles": "C/C(=C\\C(=O)C(C)C1CCC2C3=C(CCC21C)C1(C)CCC(=O)C(C)(C)C1(O)CC3)C(C)(C)O", "note": "(stereo not given)", "activation": "-16.8% (inactive)"},
      {"smiles": "O=C(O)CCc1cc2ccoc2cc1O[C@@H]1O[C@H](CO)[C@@H](O)[C@H](O)[C@H]1O", "activation": "6.11% (inactive)"},
      {"smiles": "CC1OC(OC2CCC3(C)C(CCC4(C)C3C=CC35OCC6(CCC(C)(C)CC63)CCC45C)C2(C)CO)C(OC2OC(CO)C(O)C(O)C2O)C(O)C1OC1OC(CO)C(O)C(O)C1O", "note": "(stereo not given)", "activation": "14.3% (inactive)"},
      {"smiles": "CC(O)C(=O)/C=C/C=C/C(=O)OC1C=C2COC(=O)C2(O)C2(C)CCCC(C)(C)C12", "note": "(stereo not given)", "activation": "10.7% (inactive)"},
      {"smiles": "C[C@]12CCC[C@](C)(C(=O)O)C1CCC13CC(CO)C(CCC12)C3", "note": "(stereo not given in full)", "activation": "-19.1% (inactive)"},
      {"smiles": "CC1=CCC(C(C)(C)O[C@@H]2O[C@H](CO[C@@H]3O[C@@H](C)[C@H](O)[C@@H](O)[C@H]3O)[C@@H](O)[C@H](O)[C@H]2O)CC1", "note": "(stereo not given in full)", "activation": "-6.11% (inactive)"},
      {"smiles": "CC1(C)CC[C@]2(C(=O)O[C@@H]3O[C@H](CO)[C@@H](O)[C@H](O)[C@H]3O)CC[C@]3(C)C(=CCC4[C@@]5(C)C[C@@H](O)[C@H](O)[C@@](C)(CO)C5[C@H](O)C[C@]43C)C2C1", "note": "(stereo not given in full)", "activation": "3.82% (inactive)"},
      {"smiles": "CC(=O)c1ccc(O[C@@H]2O[C@H](CO[C@@H]3OC[C@@H](O)[C@H](O)[C@H]3O)[C@@H](O)[C@H](O)[C@H]2O)cc1", "activation": "-12.2% (inactive)"},
      {"smiles": "C=C1C(=O)O[C@@H]2C[C@@]3(C)CCC[C@H](C)C3=C[C@H]12", "Potency": "19 µM (active)"},
      {"smiles": "C/C1=C\\CCC2=C[C@@H](OC2=O)c2c(C)coc2C1", "activation": "13.4% (inactive)"},
      {"smiles": "C[C@]1(OC(=O)/C=C\\c2ccc(O)cc2)C[C@@H](O)[C@]2(O)C=CO[C@@H](O[C@@H]3O[C@H](CO)[C@@H](O)[C@H](O)[C@H]3O)C12", "note": "(stereo not given in full)", "activation": "23.7% (inactive)"},
      {"smiles": "C=C1C2CCC3C(CCC4[C@@]3(C)CCC[C@@]4(C)C(=O)O)(C2)[C@@H]1OC(=O)/C(C)=C\\C", "note": "(stereo not given in full)", "activation": "-8.93% (inactive)"},
      {"smiles": "CC1(C)CC2C(C1)C1(C)CCC13OC3(CO)C2O", "note": "(stereo not given)", "activation": "-14.3% (inactive)"},
      {"smiles": "CC1=CC(=O)C2C(C)(C)CCC[C@]2(C)[C@H]1CO", "note": "(stereo not given in full)", "activation": "-3.82% (inactive)"},
      {"smiles": "CCC[C@@H]1O[C@@H]2C[C@H]3[C@@H]4CCC5=CC(=O)C=C[C@]5(C)[C@H]4[C@@H](O)C[C@]3(C)[C@]2(C(=O)CO)O1", "activation": "6.33% (inactive)"},
      {"smiles": "Cn1c(=O)c2nc(/C=C/c3cccc(Cl)c3)n(C)c2n(C)c1=O", "activation": "-2.33% (inactive)"},
      {"smiles": "C=Cc1ccc(O[C@@H]2O[C@H](CO[C@@H]3O[C@@H](C)[C@H](O)[C@@H](O)[C@H]3O)[C@@H](O)[C@H](O)[C@H]2O)cc1", "activation": "0.893% (inactive)"},
      {"smiles": "Cc1ncc(CCCN(C)C)cc1Nc1ncc2c(n1)-c1ccc(C(F)(F)F)cc1NC(=S)C2", "activation": "22.3% (inactive)"},
      {"smiles": "CC1CCCCN1S(=O)(=O)c1ccc(N2CCCC2=O)cc1", "note": "(stereo not given)", "activation": "2.86% (inactive)"},
      {"smiles": "O=C(O[C@@H]1O[C@H](CO)[C@@H](O)[C@H](O)[C@H]1O)c1c(O)cc(O)cc1/C=C/c1ccccc1", "activation": "-23.7% (inactive)"},
      {"smiles": "C=C1CO[C@@]2(O[C@H]3CC4C5CC=C6C[C@@H](O)C[C@@H](O[C@@H]7OC[C@H](O)[C@H](O[C@@H]8OC[C@@H](O)[C@H](O)[C@H]8O)[C@H]7O[C@@H]7O[C@@H](C)[C@H](OC(C)=O)[C@@H](OC(C)=O)[C@H]7OC(C)=O)[C@]6(C)C5CC[C@]4(C)[C@@H]3[C@@H]2C)[C@@H](O)[C@H]1OC1OC(C)C(O)C(O)C1O", "note": "(stereo not given in full)", "activation": "-6.87% (inactive)"},
      {"smiles": "O=C(O)c1ccc(NC(=O)[C@H](CC2CCCC2)n2cnc(C(F)(F)F)c2)nc1", "activation": "-23.2% (inactive)"},
      {"smiles": "COc1ccc(/C=C/C(=O)O[C@@H]2[C@@H](O[C@@H]3O[C@H](CO)[C@@H](O)[C@H](O)[C@H]3O)[C@@H](O)[C@H](O[C@H]3C4C=CO[C@@H](O[C@@H]5O[C@H](CO)[C@@H](O)[C@H](O)[C@H]5O)C4[C@@]4(CO)O[C@@H]34)O[C@H]2C)cc1", "note": "(stereo not given in full)", "activation": "-9.92% (inactive)"},
      {"smiles": "Cn1nnc(-c2ccc(-c3ccc(N4C[C@H](CO)OC4=O)cc3F)cn2)n1", "activation": "-5.36% (inactive)"},
      {"smiles": "C[C@H](NC(=O)C(C)(C)Oc1ccc(C(F)(F)F)cn1)[C@@H](Cc1ccc(Cl)cc1)c1cccc(C#N)c1", "activation": "5.36% (inactive)"},
      {"smiles": "CC1(C(=O)O)CCCC2(C)C3=CCC4CC3(CCC12)CC4CO", "note": "(stereo not given)", "activation": "3.82% (inactive)"},
      {"smiles": "C/C=C(/C)C(=O)O[C@H]1[C@H](OC(=O)/C(C)=C\\C)[C@@]23C(CC1(C)C)[C@]1(CCC4[C@@]5(C)CC[C@H](O[C@@H]6O[C@H](C(=O)O)[C@@H](O)[C@H](O[C@@H]7O[C@H](CO)[C@H](O)[C@H](O)[C@H]7O[C@@H]7O[C@@H](C)[C@H](O)[C@@H](O)[C@H]7O[C@@H]7OC[C@@H](O)[C@H](O)[C@H]7O)[C@H]6O[C@@H]6O[C@H](CO)[C@H](O)[C@H](O)[C@H]6O)C(C)(C)C5CC[C@@]4(C)[C@]1(C)C[C@H]2O)O[C@H]3O", "note": "(stereo not given in full)", "activation": "-8.93% (inactive)"},
      {"smiles": "NC(=O)Nc1cc(-c2cccc(F)c2)sc1C(=O)NC1CCCNC1", "note": "(stereo not given)", "Potency": "19 µM (active)"},
      {"smiles": "CC(=O)NC(Cc1ccccc1)C(=O)NC(C(=O)O)C(C)C", "note": "(stereo not drawn) (Ac-Phe-Val-OH; configuration not given here)", "activation": "0% (inactive)"},
      {"smiles": "CCC(NC(=O)CC(NC(=O)C(CO)NC(=O)C(CC)NC(=O)c1ccc[nH]1)c1ccccc1)C(=O)O", "note": "(stereo not given)", "activation": "23.7% (inactive)"},
      {"smiles": "C[C@]1(CO)CCC[C@]2(C)C3=C(CCC12)COC3", "note": "(stereo not given in full)", "activation": "-8.04% (inactive)"},
      {"smiles": "CCOC(=O)[C@H](CCc1ccccc1)N[C@@H](C)C(=O)N1C2CCCCC2C[C@H]1C(=O)O", "note": "(stereo not given in full)", "activation": "-7% (inactive)"},
      {"smiles": "CC1(C)O[C@H]2CC(=O)OC[C@@]23C1=C(O)C(=O)[C@]1(C)C3CC[C@@]2(C)[C@H](c3ccoc3)OC(=O)[C@H]3O[C@]321", "note": "(stereo not given in full)", "activation": "-13% (inactive)"},
      {"smiles": "C/C(=C/CO)CC[C@@H]1[C@@]2(C)CCC[C@](C)(C(=O)O)C2CC[C@@]1(C)O", "note": "(stereo not given in full)", "activation": "27.7% (inactive)"},
      {"smiles": "O=C(N[C@@H]1CCCc2c1cnn2-c1ccc(F)cc1F)c1ccccn1", "activation": "12.3% (inactive)"},
      {"smiles": "COC(=O)C1=COC(O[C@@H]2O[C@H](COC(=O)/C=C/c3ccc(O)cc3)[C@@H](O)[C@H](O)[C@H]2O)C2C(CO)=CCC12", "note": "(stereo not given in full)", "activation": "-23.7% (inactive)"},
      {"smiles": "C=C1C(OC(C)=O)C(=O)C2C(C)(C)C(OC(C)=O)CCC2(C)C1CC(OC(C)=O)/C(C)=C/COC(C)=O", "note": "(stereo not given)", "activation": "17.6% (inactive)"},
      {"smiles": "Nc1ncnc2c1c(-c1ccc(Cl)cc1)nn2-c1cccc(-c2cnnn2Cc2cccc(-c3ccccc3)c2)c1", "activation": "8.04% (inactive)"},
      {"smiles": "CCCCc1ccc(NS(=O)(=O)c2ccc(F)cc2)cc1", "activation": "-9.55% (inactive)"},
      {"smiles": "CC(C)=CCC(O)[C@](C)(O)C1[C@H](O)C[C@@]2(C)C3CC=C4C(C[C@H](O)[C@@H](O[C@@H]5O[C@H](CO)[C@@H](O)[C@H](O)[C@H]5O)C4(C)C)[C@]3(C)C(=O)C[C@]12C", "note": "(stereo not given in full)", "activation": "10.7% (inactive)"}
    ]}
  ]
}
